Measured values published in PubChem BioAssay AID1159580 (chemical genetic matrix, 2015).
Among all 5,500 compounds or so, about 2,000 (36%) were called active. Not shown: some 18% with an inconclusive outcome. Some of the results follow. Values without a mark were called inactive. Cut-off read from the data, not from the text of the source: active = normalized growth mostly below about 0.91 (no sharp cut-off); inconclusive = no clear call, values can overlap the other calls; inactive = mostly above about 0.92.

Test: chemical genetic growth profiling, strain panel (AID 1159580);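 note: tested at 20 µM; growth read once vehicle control cultures reached saturation at 30 °C; 1 = growth at the plate median or of vehicle wells; lower values mean less growth of the strain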
Details: growth OD
[1] = S. cerevisiae deletion strains, locus YHR030C, strain SLT2, hits give low values

Compound `CC(C)CC1NC(=O)NC1=O` (configuration not stated) has a normalized growth (S. cerevisiae deletion strains, locus YAL013W, strain DEP1, hits give low values) of 1.02, a normalized growth (S. cerevisiae deletion strains, locus YBR229C, strain ROT2, hits give low values) of 1.01 and a normalized growth (S. cerevisiae deletion strains, locus YDL101C, strain DUN1, hits give low values) of 1. It also gave a normalized growth (S. cerevisiae deletion strains, locus YDL134C, strain PPH21, hits give low values) of 1.05, a normalized growth (S. cerevisiae deletion strains, locus YDR150W, strain NUM1, hits give low values) of 1.01 and a normalized growth (S. cerevisiae deletion strains, locus YEL061C, strain CIN8, hits give low values) of 1.02. For the same compound, the normalized growth (S. cerevisiae deletion strains, locus YGR078C, strain PAC10, hits give low values) was 1.01, the normalized growth (S. cerevisiae deletion strains, locus YGR229C, strain SMI1, hits give low values) was 1.01 and the normalized growth [1] was 1.04. The normalized growth (S. cerevisiae deletion strains, locus YHR087W, strain rtc3, hits give low values) was 1.02, the normalized growth (S. cerevisiae deletion strains, locus YJR043C, strain POL32, hits give low values) was 1.01 and the normalized growth (S. cerevisiae deletion strains, locus YJR075W, strain HOC1, hits give low values) was 1.02. It also gave a normalized growth (S. cerevisiae deletion strains, locus YLR039C, strain RIC1, hits give low values) of 1, a normalized growth (S. cerevisiae deletion strains, locus YLR058C, strain SHM2 (second series), hits give low values) of 0.998 and a normalized growth (S. cerevisiae deletion strains, locus YLR085C, strain ARP6, hits give low values) of 1.07. For the same compound, the normalized growth (S. cerevisiae deletion strains, locus YLR262C, strain YPT6, hits give low values) was 1, the normalized growth (S. cerevisiae deletion strains, locus YML094W, strain GIM5, hits give low values) was 1.03 and the normalized growth (S. cerevisiae deletion strains, locus YMR219W, strain ESC1, hits give low values) was 1.01. It also gave a normalized growth (S. cerevisiae deletion strains, locus YMR263W, strain SAP30, hits give low values) of 1.01, a normalized growth (S. cerevisiae deletion strains, locus YMR307W, strain GAS1, hits give low values) of 1.02 and a normalized growth (S. cerevisiae deletion strains, locus YNL153C, strain GIM3, hits give low values) of 1.01. It also gave a normalized growth (S. cerevisiae deletion strains, locus YNL298W, strain CLA4 (second series), hits give low values) of 0.984, a normalized growth (S. cerevisiae deletion strains, locus YNL322C, strain KRE1, hits give low values) of 1.02 and a normalized growth (S. cerevisiae deletion strains, locus YNR030W, strain Alg12, hits give low values) of 1.02. The normalized growth (S. cerevisiae deletion strains, locus YPL055C, strain LGE1, hits give low values) was 1.07, the normalized growth (S. cerevisiae deletion strains, locus YPL241C, strain CIN2, hits give low values) was 1.02 and the normalized growth (S. cerevisiae deletion strains, locus YPR135W, strain CTF4, hits give low values) was 1.13. It also gave a normalized growth (S. cerevisiae strains, strain wild type, hits give low values) of 1.02.

For `CCCCCC(=O)Cc1cc(O)cc(O)c1C(=O)Oc1cc(CC(=O)CCCCC)c(C(=O)O)c(OC)c1`, the normalized growth (S. cerevisiae deletion strains, locus YAL021C, strain ccr4, hits give low values) was 0.892 (active), the normalized growth (S. cerevisiae deletion strains, locus YAL026C, strain drs2, hits give low values) was 0.86 (active) and the normalized growth (S. cerevisiae deletion strains, locus YAL030W, strain snc1, hits give low values) was 0.934. The normalized growth (S. cerevisiae deletion strains, locus YBL061C, strain skt5, hits give low values) was 0.925, the normalized growth (S. cerevisiae deletion strains, locus YBR009C, strain hhf1, hits give low values) was 0.881 (active) and the normalized growth (S. cerevisiae deletion strains, locus YBR023C, strain chs3, hits give low values) was 0.907 (active). For the same compound, the normalized growth (S. cerevisiae deletion strains, locus YBR171W, strain sec66, hits give low values) was 0.858 (active), the normalized growth (S. cerevisiae deletion strains, locus YBR231C, strain swc5, hits give low values) was 0.927 and the normalized growth (S. cerevisiae deletion strains, locus YBR279W, strain paf1, hits give low values) was 0.943. It also gave a normalized growth (S. cerevisiae deletion strains, locus YCL011C, strain gbp2, hits give low values) of 0.933, a normalized growth (S. cerevisiae deletion strains, locus YCL016C, strain dcc1, hits give low values) of 0.943 and a normalized growth (S. cerevisiae deletion strains, locus YCL069W, strain vba3, hits give low values) of 0.929. The normalized growth (S. cerevisiae deletion strains, locus YCR088W, strain abp1, hits give low values) was 0.934, the normalized growth (S. cerevisiae deletion strains, locus YDL005C, strain med2, hits give low values) was 0.954 and the normalized growth (S. cerevisiae deletion strains, locus YDL040C, strain nat1, hits give low values) was 0.939. For the same compound, the normalized growth (S. cerevisiae deletion strains, locus YDR001C, strain nth1, hits give low values) was 0.936, the normalized growth (S. cerevisiae deletion strains, locus YDR069C, strain doa4, hits give low values) was 0.95 and the normalized growth (S. cerevisiae deletion strains, locus YDR137W, strain rgp1, hits give low values) was 0.412 (active). The normalized growth (S. cerevisiae deletion strains, locus YDR159W, strain sac3, hits give low values) was 0.771 (active), the normalized growth (S. cerevisiae deletion strains, locus YDR195W, strain ref2) was 0.863 and the normalized growth (S. cerevisiae deletion strains, locus YDR297W, strain sur2, hits give low values) was 0.927. For the same compound, the normalized growth (S. cerevisiae deletion strains, locus YDR334W, strain swr1, hits give low values) was 0.917, the normalized growth (S. cerevisiae deletion strains, locus YDR335W, strain msn5, hits give low values) was 0.894 (active) and the normalized growth (S. cerevisiae deletion strains, locus YDR392W, strain spt3, hits give low values) was 0.404 (active). The normalized growth (S. cerevisiae deletion strains, locus YEL003W, strain gim4, hits give low values) was 0.919, the normalized growth (S. cerevisiae deletion strains, locus YEL037C, strain rad23, hits give low values) was 0.941 and the normalized growth (S. cerevisiae deletion strains, locus YEL061C, strain CIN8 (second series), hits give low values) was 0.946. For the same compound, the normalized growth (S. cerevisiae deletion strains, locus YER015W, strain faa2, hits give low values) was 0.947, the normalized growth (S. cerevisiae deletion strains, locus YER016W, strain bim1, hits give low values) was 0.913 (active) and the normalized growth (S. cerevisiae deletion strains, locus YER111C, strain swi4, hits give low values) was 0.941. For the same compound, the normalized growth (S. cerevisiae deletion strains, locus YER155C, strain BEM2 (second series), hits give low values) was 0.639 (active), the normalized growth (S. cerevisiae deletion strains, locus YFR010W, strain ubp6, hits give low values) was 0.933 and the normalized growth (S. cerevisiae deletion strains, locus YGL167C, strain pmr1, hits give low values) was 0.89 (active). The normalized growth (S. cerevisiae deletion strains, locus YGL173C, strain kem1, hits give low values) was 0.851 (active), the normalized growth (S. cerevisiae deletion strains, locus YGL227W, strain vid30, hits give low values) was 0.937 and the normalized growth (S. cerevisiae deletion strains, locus YGL240W, strain doc1, hits give low values) was 0.77 (active). For the same compound, the normalized growth (S. cerevisiae deletion strains, locus YGL253W, strain hxk2, hits give low values) was 0.855 (active), the normalized growth (S. cerevisiae deletion strains, locus YHR013C, strain ard1, hits give low values) was 1.18 [resistant] (active) and the normalized growth (S. cerevisiae deletion strains, locus YHR027C, strain rpn1, hits give low values) was 0.919 (active). The normalized growth [1] was 1.01, the normalized growth (S. cerevisiae deletion strains, locus YHR079C, strain IRE1, hits give low values) was 0.981 and the normalized growth (S. cerevisiae deletion strains, locus YHR142W, strain chs7, hits give low values) was 0.818 (active). The normalized growth (S. cerevisiae deletion strains, locus YJL092W, strain hpr5, hits give low values) was 0.943, the normalized growth (S. cerevisiae deletion strains, locus YJL095W, strain BCK1 (second series), hits give low values) was 0.694 (active) and the normalized growth (S. cerevisiae deletion strains, locus YJL095W, strain BCK1, hits give low values) was 0.99. For the same compound, the normalized growth (S. cerevisiae deletion strains, locus YJL115W, strain asf1, hits give low values) was 0.922, the normalized growth (S. cerevisiae deletion strains, locus YJL129C, strain trk1, hits give low values) was 0.632 (active) and the normalized growth (S. cerevisiae deletion strains, locus YJL154C, strain vps35, hits give low values) was 0.935. For the same compound, the normalized growth (S. cerevisiae deletion strains, locus YJL164C, strain tpk1, hits give low values) was 0.899 (active), the normalized growth (S. cerevisiae deletion strains, locus YJL166W, strain qcr8, hits give low values) was 0.871 (active) and the normalized growth (S. cerevisiae deletion strains, locus YJL187C, strain SWE1, hits give low values) was 0.909 (active). For the same compound, the normalized growth (S. cerevisiae deletion strains, locus YJR066W, strain TOR1, hits give low values) was 0.939, the normalized growth (S. cerevisiae deletion strains, locus YKL160W, strain elf1, hits give low values) was 0.916 and the normalized growth (S. cerevisiae deletion strains, locus YKR026C, strain gcn3, hits give low values) was 0.933. The normalized growth (S. cerevisiae deletion strains, locus YKR091W, strain srl3, hits give low values) was 0.922 (active), the normalized growth (S. cerevisiae deletion strains, locus YLL001W, strain dnm1, hits give low values) was 0.941 and the normalized growth (S. cerevisiae deletion strains, locus YLL026W, hits give low values) was 0.935. The normalized growth (S. cerevisiae deletion strains, locus YLL041C, strain sdh2, hits give low values) was 0.927 (active), the normalized growth (S. cerevisiae deletion strains, locus YLR027C, strain aat2, hits give low values) was 0.922 (active) and the normalized growth (S. cerevisiae deletion strains, locus YLR113W, strain HOG1, hits give low values) was 0.983. For the same compound, the normalized growth (S. cerevisiae deletion strains, locus YLR221C, strain rsa3, hits give low values) was 0.859 (active), the normalized growth (S. cerevisiae deletion strains, locus YLR258W, strain gsy2, hits give low values) was 0.919 and the normalized growth (S. cerevisiae deletion strains, locus YLR262C, strain YPT6 (second series), hits give low values) was 0.409 (active). The normalized growth (S. cerevisiae deletion strains, locus YLR320W, strain mms22, hits give low values) was 0.826 (active), the normalized growth (S. cerevisiae deletion strains, locus YLR342W, strain FKS1, hits give low values) was 0.901 (active) and the normalized growth (S. cerevisiae deletion strains, locus YLR357W, strain rsc2, hits give low values) was 0.866. For the same compound, the normalized growth (S. cerevisiae deletion strains, locus YLR370C, strain arc18, hits give low values) was 0.925, the normalized growth (S. cerevisiae deletion strains, locus YLR384C, strain iki3, hits give low values) was 0.945 and the normalized growth (S. cerevisiae deletion strains, locus YML120C, strain ndi1, hits give low values) was 0.898 (active). The normalized growth (S. cerevisiae deletion strains, locus YMR058W, strain fet3, hits give low values) was 0.883 (active), the normalized growth (S. cerevisiae deletion strains, locus YMR125W, strain sto1, hits give low values) was 0.909 and the normalized growth (S. cerevisiae deletion strains, locus YMR129W, hits give low values) was 0.918 (active). The normalized growth (S. cerevisiae deletion strains, locus YMR205C, strain PFK2, hits give low values) was 0.783 (active), the normalized growth (S. cerevisiae deletion strains, locus YMR231W, strain pep5, hits give low values) was 0.929 and the normalized growth (S. cerevisiae deletion strains, locus YNL071W, strain lat1, hits give low values) was 0.888 (active). The normalized growth (S. cerevisiae deletion strains, locus YNL183C, strain NPR1, hits give low values) was 0.946, the normalized growth (S. cerevisiae deletion strains, locus YNL209W, strain ssb2, hits give low values) was 0.948 and the normalized growth (S. cerevisiae deletion strains, locus YNL248C, strain rpa49, hits give low values) was 0.903. The normalized growth (S. cerevisiae deletion strains, locus YNL322C, strain KRE1 (second series), hits give low values) was 0.919, the normalized growth (S. cerevisiae deletion strains, locus YNR049C, strain mso1, hits give low values) was 0.95 and the normalized growth (S. cerevisiae deletion strains, locus YOR001W, strain rrp6, hits give low values) was 0.882 (active). The normalized growth (S. cerevisiae deletion strains, locus YOR070C, strain gyp1, hits give low values) was 0.918 (active), the normalized growth (S. cerevisiae deletion strains, locus YOR080W, strain dia2, hits give low values) was 0.938 and the normalized growth (S. cerevisiae deletion strains, locus YOR083W, strain WHI5, hits give low values) was 0.898. The normalized growth (S. cerevisiae deletion strains, locus YOR106W, strain vam3, hits give low values) was 0.897, the normalized growth (S. cerevisiae deletion strains, locus YOR231W, strain MKK1, hits give low values) was 0.994 and the normalized growth (S. cerevisiae deletion strains, locus YOR265W, strain rbl2, hits give low values) was 0.925 (active). The normalized growth (S. cerevisiae deletion strains, locus YOR270C, strain vph1, hits give low values) was 0.607 (active), the normalized growth (S. cerevisiae deletion strains, locus YOR290C, strain snf2, hits give low values) was 0.925 and the normalized growth (S. cerevisiae deletion strains, locus YPL051W, strain arl3, hits give low values) was 0.853 (active). The normalized growth (S. cerevisiae deletion strains, locus YPL078C, strain atp4, hits give low values) was 0.862 (active), the normalized growth (S. cerevisiae deletion strains, locus YPL106C, strain sse1, hits give low values) was 0.812 (active) and the normalized growth (S. cerevisiae deletion strains, locus YPL240C, strain hsp82, hits give low values) was 0.912 (active). For the same compound, the normalized growth (S. cerevisiae deletion strains, locus YPL256C, strain CLN2, hits give low values) was 0.989.
